# According to the supplement of paper PMC8728848:
# This is one part of a sample in which the strongest signals are shown more often than they occur.
# Assays:
# Assay in all cases: glycan array binding signal (z-score within array); higher = stronger binding
# Conditions in all cases: glycan notation: IUPAC condensed, linker removed
# [1] = target: Fuc(a1-2)Gal(b1-3)GalNAc
# Outline: (§1)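 Columns mapping to the same glycan were averaged after glycan names were converted to IUPAC-condensed notation. The data come from 3228 arrays in the Consortium for Functional Glycomics database, limited to those with an available protein sequence. Binding is reported as a within-array Z-score averaged across arrays of one protein sequence and across linkers.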
# [2] = target: Fuc(a1-2)Gal(b1-3)GalNAc(b1-4)[Neu5Ac(a2-3)]Gal(b1-4)Glc
# Outline: as §1
# [3] = target: Fuc(a1-2)Gal(b1-3)GlcNAc(b1-3)[Neu5Ac(a2-6)Gal(b1-4)GlcNAc(b1-6)]Gal(b1-4)Glc
# Outline: as §1
# [4] = target: Fuc(a1-2)Gal(b1-4)GlcNAc(b1-3)Gal(b1-4)GlcNAc(b1-3)Gal(b1-4)GlcNAc
# Outline: as §1
# [5] = target: Fuc(a1-2)Gal(b1-4)GlcNAc(b1-3)[Fuc(a1-2)Gal(b1-4)GlcNAc(b1-6)]GalNAc
# Outline: as §1
# [6] = target: Fuc(a1-2)Gal(b1-4)[Fuc(a1-3)]GlcNAc(b1-3)GalNAc
# Outline: as §1
# [7] = target: Fuc(a1-2)Gal6S(b1-4)GlcNAc
# Outline: as §1
# [8] = target: Fuc(a1-2)[Gal(a1-3)]Gal
# Outline: as §1
# [9] = target: Fuc(a1-2)[Gal(a1-3)]Gal(b1-4)GlcNAc(b1-2)Man(a1-3)[Fuc(a1-2)[Gal(a1-3)]Gal(b1-4)GlcNAc(b1-2)Man(a1-6)]Man(b1-4)GlcNAc(b1-4)[Fuc(a1-6)]GlcNAc
# Outline: as §1
# [10] = target: Fuc(a1-2)[Gal(a1-3)]Gal(b1-4)GlcNAc(b1-3)[Fuc(a1-2)[Gal(a1-3)]Gal(b1-4)GlcNAc(b1-6)]GalNAc
# Outline: as §1
# [11] = target: Fuc(a1-2)[GalNAc(a1-4)]Gal(b1-4)GlcNAc
# Outline: as §1
# [12] = target: Fuc(a1-3)[Gal(b1-4)]GlcNAc(b1-3)GalNAc
# Outline: as §1
# [13] = target: Gal(a1-3)Gal(b1-4)[Fuc(a1-3)]GlcNAc
# Outline: as §1
# [14] = target: Gal(b1-3)Gal
# Outline: as §1
# [15] = target: Gal(b1-3)Gal(b1-4)GlcNAc
# Outline: as §1
# [16] = target: Gal(b1-3)GalNAc(a1-3)[Fuc(a1-2)]Gal(b1-4)Glc
# Outline: as §1
# [17] = target: Gal(b1-3)GalNAc(a1-3)[Fuc(a1-2)]Gal(b1-4)GlcNAc
# Outline: as §1
# [18] = target: Gal(b1-3)GalNAc(b1-3)Gal
# Outline: as §1
# [19] = target: Gal(b1-3)GalNAc(b1-3)Gal(a1-4)Gal(b1-4)Glc
# Outline: as §1
# [20] = target: Gal(b1-3)GalNAc(b1-4)Gal(b1-4)Glc
# Outline: as §1
# [21] = target: Gal(b1-3)GalNAc(b1-4)[Neu5Ac(a2-3)]Gal(b1-4)Glc
# Outline: as §1
# [22] = target: Gal(b1-3)GlcNAc
# Outline: as §1
# [23] = target: Gal(b1-3)GlcNAc(b1-3)Gal(b1-3)GlcNAc
# Outline: as §1
# [24] = target: Gal(b1-3)[GlcNAc(b1-6)]GalNAc
# Outline: as §1
# [25] = target: Gal(b1-3)[Neu5Ac(a2-6)]GalNAc
# Outline: as §1
# [26] = target: Gal(b1-4)Glc
# Outline: as §1
# [27] = target: Gal(b1-4)GlcNAc(b1-3)Gal(b1-3)GlcNAc
# Outline: as §1
# [28] = target: Gal(b1-4)GlcNAc(b1-3)Gal(b1-4)GlcNAc(b1-3)Gal(b1-4)GlcNAc(b1-3)Gal(b1-4)GlcNAc(b1-3)Gal(b1-4)GlcNAc(b1-2)[Gal(b1-4)GlcNAc(b1-3)Gal(b1-4)GlcNAc(b1-3)Gal(b1-4)GlcNAc(b1-3)Gal(b1-4)GlcNAc(b1-3)Gal(b1-4)GlcNAc(b1-6)]Man(a1-6)[Gal(b1-4)GlcNAc(b1-3)Gal(b1-4)GlcNAc(b1-3)Gal(b1-4)GlcNAc(b1-3)Gal(b1-4)GlcNAc(b1-3)Gal(b1-4)GlcNAc(b1-2)Man(a1-3)]Man(b1-4)GlcNAc(b1-4)[Fuc(a1-6)]GlcNAc
# Outline: as §1
# [29] = target: Gal(b1-4)GlcNAc(b1-3)[Gal(b1-4)GlcNAc(b1-6)]GalNAc
# Outline: as §1
# [30] = target: Gal(b1-4)GlcNAc(b1-6)Gal(b1-4)GlcNAc
# Outline: as §1
# [31] = target: Gal(b1-4)GlcNAc(b1-6)[Gal(b1-3)]GlcNAc
# Outline: as §1
# [32] = target: Gal6P(b1-4)GlcNAc
# Outline: as §1
# [33] = target: GalNAc(b1-3)Gal
# Outline: as §1
# [34] = target: GalNAc(b1-3)Gal(a1-4)Gal(b1-4)GlcNAc
# Outline: as §1
# [35] = target: GalNAc(b1-4)Gal(b1-4)Glc
# Outline: as §1
# [36] = target: GlcNAc(a1-4)Gal(b1-4)GlcNAc(b1-3)Gal(b1-4)Glc
# Outline: as §1
# [37] = target: GlcNAc(a1-4)Gal(b1-4)GlcNAc(b1-3)Gal(b1-4)GlcNAc(b1-3)Gal(b1-4)GlcNAc
# Outline: as §1
# [38] = target: GlcNAc(b1-2)Gal(b1-3)GalNAc
# Outline: as §1
# [39] = target: GlcNAc(b1-2)Man(a1-3)[GlcNAc(b1-2)Man(a1-6)]Man(b1-4)GlcNAc(b1-4)[Fuc(a1-6)]GlcNAc
# Outline: as §1
# [40] = target: GlcNAc(b1-3)Fuc
# Outline: as §1
# [41] = target: GlcNAc(b1-3)Gal(b1-4)GlcNAc(b1-3)[GlcNAc(b1-3)Gal(b1-4)GlcNAc(b1-3)]GalNAc
# Outline: as §1
# [42] = target: GlcNAc(b1-3)Man
# Outline: as §1
# [43] = target: GlcNAc(b1-4)GlcNAc
# Outline: as §1
# [44] = target: Neu5Ac(a2-3)Gal(b1-3)GalNAc(b1-4)[Neu5Ac(a2-8)Neu5Ac(a2-3)]Gal(b1-4)Glc
# Outline: as §1
# [45] = target: Neu5Ac(a2-3)Gal(b1-3)GlcNAc(b1-3)Gal(b1-3)GlcNAc
# Outline: as §1
# [46] = target: Neu5Ac(a2-3)Gal(b1-3)GlcNAc(b1-3)GalNAc
# Outline: as §1
# [47] = target: Neu5Ac(a2-3)Gal(b1-3)[Fuc(a1-4)]GlcNAc(b1-3)Gal(b1-3)[Fuc(a1-4)]GlcNAc
# Outline: as §1
# [48] = target: Neu5Ac(a2-3)Gal(b1-3)]Neu5Ac(a2-3)Gal(b1-4)]GlcNAc
# Outline: as §1
# [49] = target: Neu5Ac(a2-3)Gal(b1-4)Glc
# Outline: as §1
# [50] = target: Neu5Ac(a2-3)Gal(b1-4)[Fuc(a1-3)]GlcNAc(b1-3)Gal(b1-4)GlcNAc
# Outline: as §1
# [51] = target: Neu5Ac(a2-6)Gal
# Outline: as §1
# [52] = target: Neu5Ac(a2-6)Gal(b1-4)GlcNAc(b1-2)[Neu5Ac(a2-6)Gal(b1-4)GlcNAc(b1-4)]Man(a1-3)[GlcNAc(b1-4)][Neu5Ac(a2-6)Gal(b1-4)GlcNAc(b1-2)[Neu5Ac(a2-6)Gal(b1-4)GlcNAc(b1-6)]Man(a1-6)]Man(b1-4)GlcNAc(b1-4)GlcNAc
# Outline: as §1
# [53] = target: Neu5Ac(a2-6)Gal(b1-4)GlcNAc(b1-3)Gal(b1-4)GlcNAc
# Outline: as §1
# [54] = target: Neu5Ac(a2-6)Gal(b1-4)GlcNAc(b1-6)[Gal(b1-3)]GalNAc
# Outline: as §1
# [55] = target: Neu5Ac(a2-6)Gal(b1-4)GlcNAc6S
# Outline: as §1
# [56] = target: Neu5Ac(a2-8)Neu5Ac(a2-8)Neu5Ac(a2-3)[Gal(b1-3)GalNAc(b1-4)]Gal(b1-4)Glc
# Outline: as §1
# [57] = target: Neu5Ac(a2-8)Neu5Gc(a2-3)Gal(b1-4)GlcNAc
# Outline: as §1
binder,measurement,setting,value
"Epa7 (Candida glabrata), Q6DTM6_CANGB (protein) MGSSHHHHHHSSGLVPRGSHMKDDYSSFLSNNNLGWTDPTEFPLGCSPNVTTPKNGLSMELYSYDLRKNGSYPCWDAAYLDPNYPRTGYKSHRLLAKVDGVTGNINFYYHATKGCTPEIDHLPASYNYPKPLTMTNFTMLLYGYFKPKVTGYHTFTISADDLLFVNFGAGNAFDCCKRESSADDFGNYQAYAVWGSQTAKDDLTVHLDAGLYYPIRIFFNNREYDAELSLTLKTESDSNPVIDFSDYFYSFDDTKDGCPGLVSYDTS",glycan array binding signal (z-score),[1],-0.169
same,glycan array binding signal (z-score),[2],-0.072
same,glycan array binding signal (z-score),[3],-0.206
same,glycan array binding signal (z-score),[4],-0.253
same,glycan array binding signal (z-score),[5],-0.209
same,glycan array binding signal (z-score),[6],-0.027
same,glycan array binding signal (z-score),[7],-0.285
same,glycan array binding signal (z-score),[8],-0.213
same,glycan array binding signal (z-score),[9],-0.241
same,glycan array binding signal (z-score),[10],-0.208
same,glycan array binding signal (z-score),[11],-0.256
same,glycan array binding signal (z-score),[12],-0.19
same,glycan array binding signal (z-score),[13],-0.201
same,glycan array binding signal (z-score),[14],2.85
same,glycan array binding signal (z-score),[15],5.79
same,glycan array binding signal (z-score),[16],5.79
same,glycan array binding signal (z-score),[17],5.59
same,glycan array binding signal (z-score),[18],11
same,glycan array binding signal (z-score),[19],4.75
same,glycan array binding signal (z-score),[20],7.99
same,glycan array binding signal (z-score),[21],4.82
same,glycan array binding signal (z-score),[22],-0.104
same,glycan array binding signal (z-score),[23],-0.207
same,glycan array binding signal (z-score),[24],1.21
same,glycan array binding signal (z-score),[25],4.18
same,glycan array binding signal (z-score),[26],-0.199
same,glycan array binding signal (z-score),[27],-0.246
same,glycan array binding signal (z-score),[28],0.068
same,glycan array binding signal (z-score),[29],5.02
same,glycan array binding signal (z-score),[30],0.23
same,glycan array binding signal (z-score),[31],5.53
same,glycan array binding signal (z-score),[32],-0.241
same,glycan array binding signal (z-score),[33],-0.245
same,glycan array binding signal (z-score),[34],-0.251
same,glycan array binding signal (z-score),[35],-0.213
same,glycan array binding signal (z-score),[36],-0.234
same,glycan array binding signal (z-score),[37],-0.237
same,glycan array binding signal (z-score),[38],-0.197
same,glycan array binding signal (z-score),[39],-0.232
same,glycan array binding signal (z-score),[40],-0.233
same,glycan array binding signal (z-score),[41],-0.225
same,glycan array binding signal (z-score),[42],-0.232
same,glycan array binding signal (z-score),[43],-0.23
same,glycan array binding signal (z-score),[44],-0.06
same,glycan array binding signal (z-score),[45],-0.256
same,glycan array binding signal (z-score),[46],-0.21
same,glycan array binding signal (z-score),[47],-0.196
same,glycan array binding signal (z-score),[48],-0.228
same,glycan array binding signal (z-score),[49],-0.257
same,glycan array binding signal (z-score),[50],-0.189
same,glycan array binding signal (z-score),[51],-0.228
same,glycan array binding signal (z-score),[52],-0.234
same,glycan array binding signal (z-score),[53],-0.258
same,glycan array binding signal (z-score),[54],1.19
same,glycan array binding signal (z-score),[55],-0.257
same,glycan array binding signal (z-score),[56],0.014
same,glycan array binding signal (z-score),[57],-0.241
